In PubChem BioAssay (NCI) one finds growth data, which are given here for eight molecules.

The structures appear in SMILES notation. Compounds without any hit were thinned out: in the full panel of roughly 83,000, 20% have a hit.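 Plates (96-well) were seeded with cells, treated with compound at one concentration, and incubated for 48 hours before percent growth was determined.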 A number with no mark means an inactive call. The source made the active and inactive calls. How the source made its calls: active means growth percent below 10; inactive means the rest.

Common to all, as to test: NCI-60 one-dose screen, 48 h (100 = growth as untreated, 0 = no growth, -100 = all killed)
One assay concerns SK-MEL-2 melanoma. The following applies: 10 µM unless noted.
Another assay deals with EKVX NSCLC. The following applies: 10 µM unless noted.
For the next assay, the system named is SN12C renal. The following applies: 10 µM unless noted.
The next assay deals with UO-31 renal. The following applies: 10 µM unless noted.
Another assay relates to ACHN renal. The following applies: 10 µM unless noted.
Another assay deals with CAKI-1 renal. As to conditions: 10 µM.
Another assay deals with A498 renal. The following applies: 10 µM unless noted.
For another assay, the system named is CCRF-CEM leukemia. The following applies: 10 µM unless noted.
The next assay relates to MOLT-4 leukemia. The following applies: 10 µM unless noted.
Another assay relates to SR leukemia. As to conditions: 10 µM unless noted.
In the next assay the test system is RPMI-8226 leukemia. As to conditions: 10 µM unless noted.
Another assay relates to OVCAR-8 ovarian. As to conditions: 10 µM unless noted.
The test system of another assay is OVCAR-5 ovarian. The following applies: 10 µM unless noted.
In a further assay the test system is OVCAR-4 ovarian. The following applies: 10 µM unless noted.
The test system of a further assay is SK-OV-3 ovarian. The following applies: 10 µM unless noted.
Another assay has as its system IGROV1 ovarian. As to conditions: 10 µM unless noted.
In another assay the test system is OVCAR-3 ovarian. The following applies: 10 µM unless noted.
Another assay concerns NCI/ADR-RES ovarian. The following applies: 10 µM unless noted.
The subject of a further assay is HS 578T breast. As to conditions: 10 µM unless noted.

In the case of `O=C(Nc1ccc(-n2cc(-c3ccncc3)c(-c3ccc(O)c(Cl)c3)n2)cc1)c1cc(Cl)cc(Cl)c1`, the growth in the assay with SK-MEL-2 melanoma is 7.85% (active); with EKVX NSCLC it was 56.5%; in the assay on SN12C renal, 35.8%; in the assay with UO-31 renal, 16.4%; with ACHN renal, 16.2%; in the assay on CAKI-1 renal it was 45.8%. Besides, the growth in the assay with A498 renal was 95.4%; in the assay on CCRF-CEM leukemia, 16.9%; in the assay with MOLT-4 leukemia it was 11.1%; in the assay on SR leukemia, 14.8%; with RPMI-8226 leukemia it was -19.5% (active); with OVCAR-8 ovarian, 30.3%. Besides, the growth in the assay with OVCAR-5 ovarian was 71.4%; in the assay with OVCAR-4 ovarian, 78.1%; in the assay on SK-OV-3 ovarian, 70.2%; in the assay with IGROV1 ovarian, 43.2%; with OVCAR-3 ovarian, 27%; in the assay on NCI/ADR-RES ovarian, 28.7%.
In the case of `O=C(Nc1cccc(-n2ccc3c(NC(=O)c4ccccc4)nccc32)c1)c1cc(N2CCOCC2)cc(C(F)(F)F)c1`, the growth was -4.8% (active) in the assay with SK-MEL-2 melanoma; 36.8% in the assay with EKVX NSCLC; 18.8% in the assay on SN12C renal; 9.78% (active) in the assay with UO-31 renal; 6% (active) in the assay on ACHN renal; 23.5% in the assay with CAKI-1 renal. The growth in the assay with A498 renal was 6.2% (active); with CCRF-CEM leukemia it was 13.5%; in the assay with MOLT-4 leukemia it was 0.605% (active); with SR leukemia it was -14.2% (active); in the assay on RPMI-8226 leukemia, -42.4% (active); with OVCAR-8 ovarian, 2.86% (active). Further, the growth in the assay with OVCAR-5 ovarian is 19.3%; in the assay on OVCAR-4 ovarian, 83.1%; in the assay on SK-OV-3 ovarian it was 5% (active); with IGROV1 ovarian, 4.25% (active); in the assay with OVCAR-3 ovarian it was -34.8% (active); in the assay on NCI/ADR-RES ovarian, 7.24% (active).
Take `O=C1OC(N(Cc2ccc(Cl)cc2)c2ccccc2)c2ccccc21` (stereo unspecified): the growth in the assay with SK-MEL-2 melanoma was 94.4%; in the assay with EKVX NSCLC, 102%; in the assay on SN12C renal, 94.6%; with UO-31 renal, 94.5%; in the assay on ACHN renal it was 108%; in the assay on CAKI-1 renal it was 103%. Moreover, the growth with A498 renal is 90.1%; in the assay with CCRF-CEM leukemia, 92.2%; in the assay on MOLT-4 leukemia it was 81.9%; in the assay on SR leukemia it was 97.8%; in the assay with OVCAR-8 ovarian it was 107%; in the assay on OVCAR-5 ovarian, 109%. The growth in the assay on OVCAR-4 ovarian was 116%; with IGROV1 ovarian, 90.7%; with OVCAR-3 ovarian, 104%; in the assay with HS 578T breast it was 108%; in the assay with NCI/ADR-RES ovarian, 105%.
On to `O=C(Nc1ccc(-n2cc(-c3ccncc3)c(-c3ccc(O)c(Cl)c3)n2)cc1)Nc1cccc(Cl)c1Cl`, for which the growth in the assay on SK-MEL-2 melanoma was 66.8%; in the assay with EKVX NSCLC it was 44.9%; in the assay with SN12C renal, 83.1%; in the assay with UO-31 renal it was 57.2%; in the assay with ACHN renal, 47.8%; with CAKI-1 renal it was 67.3%. The growth in the assay on A498 renal is 68.7%; with CCRF-CEM leukemia it was 38.2%; in the assay on MOLT-4 leukemia it was 39.1%; in the assay with SR leukemia, 74%; with RPMI-8226 leukemia, 12.7%; with OVCAR-8 ovarian it was 62%. The growth in the assay with OVCAR-5 ovarian is 101%; in the assay on OVCAR-4 ovarian, 78.7%; with SK-OV-3 ovarian, 81.7%; with IGROV1 ovarian, 77.9%; in the assay on OVCAR-3 ovarian, 55.3%; in the assay with NCI/ADR-RES ovarian, 66.7%.
For the molecule `O=C(NCCNc1nccc(-c2c(-c3cccc(O)c3)nc3sccn23)n1)Nc1cccc(C(F)(F)F)c1`, the growth was 54.4% in the assay with SK-MEL-2 melanoma; 91.2% in the assay with EKVX NSCLC; 70.7% with SN12C renal; 75.2% in the assay on UO-31 renal; 85.1% in the assay on ACHN renal; 90.3% in the assay with CAKI-1 renal. For the same molecule, the growth was 111% in the assay on A498 renal; 23.1% in the assay with CCRF-CEM leukemia; 59.8% with MOLT-4 leukemia; 59.2% with SR leukemia; 41.2% in the assay on OVCAR-8 ovarian; 117% with OVCAR-5 ovarian. For the same molecule, the growth in the assay on OVCAR-4 ovarian is 110%; in the assay on SK-OV-3 ovarian, 85%; in the assay on IGROV1 ovarian it was 65.6%; with OVCAR-3 ovarian, 76.7%; with NCI/ADR-RES ovarian, 108%.
Take `O=C(Nc1ccc(-n2cc(-c3ccncc3)c(-c3ccc(O)c(Cl)c3)n2)cc1)c1cc(C(F)(F)F)cc(C(F)(F)F)c1`: the growth is 68.8% in the assay on SK-MEL-2 melanoma; 66.3% in the assay on EKVX NSCLC; 64.4% in the assay on SN12C renal; 50.8% in the assay with UO-31 renal; 54.2% in the assay on ACHN renal; 54.4% in the assay with CAKI-1 renal. In addition, the growth in the assay with A498 renal is 76.7%; in the assay on CCRF-CEM leukemia, 31.1%; with MOLT-4 leukemia it was 28.3%; in the assay on SR leukemia, 58.8%; in the assay on OVCAR-8 ovarian it was 69.5%; in the assay with OVCAR-5 ovarian it was 70.9%. Further, the growth with OVCAR-4 ovarian was 85.9%; in the assay with SK-OV-3 ovarian, 84%; in the assay with IGROV1 ovarian, 61.4%; in the assay on OVCAR-3 ovarian, 49.8%; in the assay on NCI/ADR-RES ovarian it was 67.2%.
Turning to `Nc1nccc2c1ccn2-c1cccc(NC(=O)c2ccc(N3CCOCC3)c(C(F)(F)F)c2)c1`, the growth was -6.68% (active) with SK-MEL-2 melanoma; 44.4% in the assay on EKVX NSCLC; 25.6% with SN12C renal; 7.5% (active) in the assay with UO-31 renal; 13.3% in the assay on ACHN renal; -0.708% (active) with CAKI-1 renal. Also, the growth with A498 renal is -12.9% (active); in the assay with CCRF-CEM leukemia, 7.34% (active); with MOLT-4 leukemia, 9.73% (active); in the assay with SR leukemia, -13.4% (active); with RPMI-8226 leukemia it was -40.9% (active); in the assay with OVCAR-8 ovarian it was 0.868% (active). Further, the growth in the assay on OVCAR-5 ovarian was 32.6%; with OVCAR-4 ovarian, 78.5%; in the assay on SK-OV-3 ovarian, 16.6%; with IGROV1 ovarian it was 28.1%; in the assay on OVCAR-3 ovarian, -27.2% (active); with NCI/ADR-RES ovarian it was -2.74% (active).
In the case of `O=C(Nc1ccc(-n2cc(-c3ccncc3)c(-c3ccc(O)c(Cl)c3)n2)cc1)Nc1cc(C(F)(F)F)cc(C(F)(F)F)c1`, the growth with SK-MEL-2 melanoma is 77.6%; in the assay on EKVX NSCLC, 44.6%; in the assay with SN12C renal, 61.6%; in the assay with UO-31 renal it was 59.6%; in the assay on ACHN renal it was 65.5%; in the assay on CAKI-1 renal it was 46.6%. Moreover, the growth in the assay with A498 renal is 65.9%; with CCRF-CEM leukemia, 55.8%; in the assay on MOLT-4 leukemia it was 64.3%; in the assay with SR leukemia, 69.7%; in the assay with RPMI-8226 leukemia, 45%; in the assay with OVCAR-8 ovarian, 56.4%. Further, the growth was 75.7% in the assay with OVCAR-5 ovarian; 82.2% with OVCAR-4 ovarian; 81.7% with SK-OV-3 ovarian; 56.3% in the assay on IGROV1 ovarian; 33.3% in the assay on OVCAR-3 ovarian; 55% with NCI/ADR-RES ovarian.
